Consider 8 molecules from PubChem BioAssay (NCATS).

A short description of experiment [1]: Cell Viability - N2a (AID 540).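 For activity change, negative = cytotoxicity: plate controls were DMSO alone for no effect and tamoxifen control for full effect.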 Note: nearly all actives have a fitted effect of over 45% in size. Note: potency is the fitted concentration of half-maximal effect. The following applies: N2a mouse neuroblastoma cell viability; activity change, negative = cytotoxicity: at 92.2 µM (top of the series). In outline: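 Cytotoxicity was scored as loss of cellular ATP in N2a cells, a mouse neuroblastoma line. Compounds are applied in a qHTS concentration series for 40 hr at 37 °C.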
Experiment [2] can be described thus: Cell Viability - SH-SY5Y (AID 544).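 For viability change, negative = cytotoxic: 0% = DMSO alone and -100% = 100 µM tamoxifen.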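 Note: cells exposed to compound for 40 hours; nearly all actives have a fitted effect of over 55% in size.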 Note: potency is the fitted concentration of half-maximal effect. The conditions noted are these: SH-SY5Y neuroblastoma cell viability; viability change, negative = cytotoxic: at 92.2 µM (top of the series). In short, it runs like this: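 Cells were plated at 1500 per well and allowed 5 hr at 37 °C. Compounds were added across a concentration range and incubated 40 hr at 37 °C. CellTiter-Glo was added for 20 min at room temperature before luminescence reading.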

The nature of experiment [3]: Cell Viability - Renal Proximal Tubule (AID 545).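 Note: cells exposed to compound for 40 hours; 0% = DMSO only and -100% = 100 µM tamoxifen; nearly all actives have a fitted effect of over 40% in size.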 The conditions noted are these: renal proximal tubule cells viability, primary cells of rat origin; activity change, negative = cytotoxicity: at 91.7 µM (top of the series). In short, it runs like this:
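Rat kidney proximal tubule cells, freshly isolated; 1000 cells/well, 5 hr settle, compound 40 hr 37 °C. CellTiter-Glo 20 min RT, luminescence read. AC50 by standard Hill fit.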

Experiment [4] can be described thus: MultiTox-Fluor Cytotoxicity Assay - LYMP1-002 - Dead Cells (AID 960). Note: nearly all actives have a fitted effect of over 60% in size. Note: potency is the fitted concentration of half-maximal effect. In short, it runs like this: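 Cells were plated, rested 5 hr, then treated with compound dilution series for 16 hr at 37 C. After adding substrate reagent and 60 min at room temperature, dead-cell protease fluorescence gave concentration-response curves fitted by the Hill equation.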
The nature of experiment [5]: Cell Viability - LYMP2-004 (AID 966).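 Note: plate controls were DMSO only for no effect and tetraoctylammonium bromide control for full effect; nearly all actives have a fitted effect of over 65% in size.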 In outline:
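qHTS cytotoxicity: human lymphoblastoid line, 24 hr compound treatment, 37 C, complete medium. Viability read as cellular ATP via luciferase luminescence; tetraoctylammonium bromide served as positive control.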

A short description of experiment [6]: Cell Viability - LYMP2-005 (AID 967).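 Note: plate controls were DMSO only for no effect and 92 µM tetraoctylammonium bromide control for full effect.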 In outline: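 Steps: seed 2500 LYMP2-005 cells/well, incubate 5 h at 37 C, add compound, incubate 24 h at 37 C, add CellTiter-Glo, wait 30 min at RT, read luminescence. Concentration-response data fitted to Hill equation for AC50.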
Experiment [7] can be described thus: Cell Viability - LYMP2-009 (AID 968).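 Note: 0% = DMSO alone and the full-kill end = tetraoctylammonium bromide at 92 µM; nearly all actives have a fitted effect of over 55% in size.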
Experiment [8] can be described thus: Cell Viability - LYMP2-015 (AID 971).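 Note: 0% = DMSO only and full effect = 92 µM tetraoctylammonium bromide; nearly all actives have a fitted effect of over 55% in size.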 In outline: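 Cells are seeded at 2500 per well and incubated 5 hr at 37 C. Compounds are added across a concentration series for 24 hr at 37 C. CellTiter-Glo is added, and luminescence is read after 30 min at room temperature.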
Experiment [9] is described as follows: Cell Viability - LYMP2-017 (AID 972).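 Note: cells exposed to compound for 24 hours at 37 °C; % is set by controls: 0 for no effect and ±100 for the full control effect; nearly all actives have a fitted effect of over 55% in size.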 In outline:
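Cytotoxicity is scored as a concentration-dependent drop in cellular ATP in a human lymphoblastoid line after 24 hr treatment at 37 C. Values are AC50s from Hill-equation modelling.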

The nature of experiment [10]: Cell Viability - LYMP2-006 (AID 978).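 Note: cells exposed to compound for 24 hours; % is set by controls: 0 for no effect and ±100 for the full control effect; nearly all actives have a fitted effect of over 60% in size.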 In short, it runs like this: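 qHTS, 1536-well; 2500 cells/well, 5 hr 37 C; cpd 24 hr 37 C; CellTiter-Glo 30 min RT; luminescence. Tetraoctylammonium bromide pos. ctrl. AC50 via Hill eqn.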
The nature of experiment [11]: Cell Viability - LYMP2-010 (AID 981). In outline:
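Steps: seed 2500 LYMP2-010 cells per well; incubate 5 hr at 37 C; add compound; incubate 24 hr at 37 C; add CellTiter-Glo, wait 30 min at room temperature; read luminescence. Concentration-response fitted to Hill equation for AC50.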

Experiment [12] can be described thus: qHTS assay for small molecule agonists of retinoid X receptor alpha signaling (AID 588544; calls by dose curve). The following applies: HEK293T RXRa-UAS-bla, beta-lactamase reporter, 18 h; 530 nm emission. For orientation: Quantitative high-throughput screening tests each substance at several concentrations.
Experiment [13] addresses Retinoic acid receptor RXR-alpha (Homo sapiens) (UniProt P19793). The experiment is described as above.
The target of experiment [14] is Thyroid hormone receptor beta (Homo sapiens) (UniProt P10828). The experiment in a line: qHTS assay for small molecule agonists of thyroid hormone receptor beta signaling (AID 588545; calls by dose curve;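 note: 0% = DMSO only and 100% = 10 nM T3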). In outline: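 Beta-lactamase reporter activity under TR response element control is measured in HEK 293 cells after 18 hrs compound exposure. Signal is ratiometric CCF4 fluorescence, 460/530 nm.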
Thyroid hormone receptor beta (Homo sapiens), sequence (P10828 whole entry, looked up): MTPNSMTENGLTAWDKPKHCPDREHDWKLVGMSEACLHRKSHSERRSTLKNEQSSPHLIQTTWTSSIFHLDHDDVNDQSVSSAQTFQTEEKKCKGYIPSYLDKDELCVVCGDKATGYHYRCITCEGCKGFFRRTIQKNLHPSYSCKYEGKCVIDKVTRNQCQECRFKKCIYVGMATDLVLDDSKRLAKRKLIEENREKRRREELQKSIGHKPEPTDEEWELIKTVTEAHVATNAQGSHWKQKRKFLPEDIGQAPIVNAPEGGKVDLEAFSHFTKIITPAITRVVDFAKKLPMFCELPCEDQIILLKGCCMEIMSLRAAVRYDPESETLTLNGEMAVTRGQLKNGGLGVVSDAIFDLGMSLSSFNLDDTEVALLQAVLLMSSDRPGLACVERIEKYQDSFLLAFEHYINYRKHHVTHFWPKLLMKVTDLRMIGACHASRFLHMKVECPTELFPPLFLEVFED

A short description of experiment [15]: qHTS assay for small molecule disruptors of the mitochondrial membrane potential - 5 hr assay (AID 651755; calls by dose curve; note: nearly all actives have a fitted effect of over 40% in size; note: potency is the fitted concentration of half-maximal effect). In outline:
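Membrane-potential dye readout: red aggregate (540 ex/590 em) versus green monomer (490 ex/535 em) fluorescence after 30 min dye loading, following 5 hr compound exposure at 37C of overnight-plated HepG2 cells.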

Experiment [16] is described as follows: qHTS assay for small molecule agonists of the antioxidant response element (ARE) signaling pathway measured by Nrf2-dependant transcriptional activity (AID 720636; active = well fitted curve in the direction sought with a large enough effect in the repeat runs; an effect the other way counts as inactive or inconclusive; note: % of control where 0% means no effect). In outline: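 Quantitative HTS format in HepG2 cells stably expressing an ARE-luciferase reporter; 16 hr compound treatment at 37 C, luciferase signal detected with ONE-Glo.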
For experiment [17], the target named is Nuclear receptor subfamily 1 group I member 2 (Rattus norvegicus) (UniProt Q9R1A7). Kind of experiment: qHTS assay for small molecule activators of the rat pregnane X receptor (rPXR) signaling pathway (AID 651751; call rule not given here; note: 0% is about no effect). The following applies: rPXR reporter cells, luciferase (One-Glo), 24 h.
Nuclear receptor subfamily 1 group I member 2 (Rattus norvegicus), sequence (Q9R1A7 whole entry, looked up): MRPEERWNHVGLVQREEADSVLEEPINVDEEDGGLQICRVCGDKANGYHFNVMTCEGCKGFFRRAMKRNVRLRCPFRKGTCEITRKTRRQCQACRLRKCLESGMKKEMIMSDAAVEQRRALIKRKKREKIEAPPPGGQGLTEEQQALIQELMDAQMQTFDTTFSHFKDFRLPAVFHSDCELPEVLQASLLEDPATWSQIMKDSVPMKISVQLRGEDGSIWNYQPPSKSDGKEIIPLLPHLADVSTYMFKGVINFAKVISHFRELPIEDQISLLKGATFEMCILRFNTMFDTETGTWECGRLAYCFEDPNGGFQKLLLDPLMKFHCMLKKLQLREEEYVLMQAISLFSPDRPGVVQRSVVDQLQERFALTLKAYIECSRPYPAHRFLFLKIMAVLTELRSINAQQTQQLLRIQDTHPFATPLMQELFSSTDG
Experiment [18] is described as follows: Cell Viability - Hek293 (AID 427;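 active = compounds whose dose-response curve shows a full or clear partial loss of cell viability, called from curve shape rather than a numeric limit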;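 note: potency is the fitted concentration of half-maximal effect; cells exposed to compound for 40 hours at 37 °C before reading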). The following applies: qHTS. In short, it runs like this:
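Luminescent ATP read-out (CellTiter-Glo, 20 min RT) after 40 hr compound exposure at 37 °C in complete medium. Signal normalized to DMSO (basal) and 100 uM tamoxifen (100% inhibition); concentration-response fitted with the standard Hill equation to give AC50.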

A short description of experiment [19]: Cell Viability - H-4-II-E (AID 543).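 Note: cells exposed to compound for 40 hours; nearly all actives have a fitted effect of over 35% in size.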 Note: potency is the fitted concentration of half-maximal effect. In short, it runs like this: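 Cells seeded at 1500 per well and rested 5 hr; compounds added; 40 hr incubation at 37 °C; CellTiter-Glo added, 20 min at room temperature; luminescence read. Hill-equation fits gave AC50.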
A short description of experiment [20]: qHTS assay for small molecule disruptors of the mitochondrial membrane potential - 1 hr assay (AID 651754; calls by dose curve; note: nearly all actives have a fitted effect of over 35% in size; note: potency is the fitted concentration of half-maximal effect). In short, it runs like this: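 Loss of mitochondrial potential shifts the cationic dye from red mitochondrial aggregates to green cytoplasmic monomers. Cells (HepG2) are treated with compound for 1 hr before a 30 min dye incubation at 37C.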

Several values for one entry are separate records, joined by “and”; a condition that tells them apart may be missing. Equal entries are not always repeated. Inconclusive results are not listed. Activity calls are given as the source filed them. Unless noted, calls come from the whole dose curve; as a rule, active = well fitted curve in the direction sought with a large enough effect; inconclusive = small, poorly fitted or top-dose-only effect, or another doubt; inactive = no such curve, though single readings can be large; an effect the other way counts as inactive or inconclusive. Bounds are passed on as bounds.

Retinoic acid receptor RXR-alpha (Homo sapiens), sequence (P19793 whole entry, looked up): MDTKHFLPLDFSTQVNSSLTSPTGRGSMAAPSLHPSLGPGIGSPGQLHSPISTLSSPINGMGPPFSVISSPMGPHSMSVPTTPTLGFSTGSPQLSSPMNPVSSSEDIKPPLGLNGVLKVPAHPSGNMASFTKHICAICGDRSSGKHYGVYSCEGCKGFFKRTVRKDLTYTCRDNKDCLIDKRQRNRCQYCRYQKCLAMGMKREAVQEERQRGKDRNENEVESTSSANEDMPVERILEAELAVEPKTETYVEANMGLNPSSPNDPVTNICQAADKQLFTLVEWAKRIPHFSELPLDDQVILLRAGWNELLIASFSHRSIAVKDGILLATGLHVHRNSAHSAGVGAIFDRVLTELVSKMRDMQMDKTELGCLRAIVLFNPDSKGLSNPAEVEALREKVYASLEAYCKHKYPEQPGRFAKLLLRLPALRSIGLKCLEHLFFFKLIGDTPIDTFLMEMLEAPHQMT

With `S=C(NC1CCCCC1)NC1CCCCC1`, the Potency in experiment [1] is 31.6 µM (active). In addition, the Potency entry in experiment [2], in [3], in [4], in experiment [5], in experiment [6] and in [7] was “inactive” each time. Also, the Potency result in [8], in [9], in [10], in experiment [11], in experiment [13] and in [14] was “inactive” each time. Further, the Potency entry in experiment [15] and in [16] was “inactive” each time. The max response was 7.4% in [12] and 8.83% (inactive) in experiment [17].
Regarding `c1ccc2c(c1)ccc1ccccc12`, the Potency in experiment [18] is > 92 µM (inactive). For the same molecule, in [1], the activity change, negative = cytotoxicity is -13.8% (inactive). For the same molecule, the Potency entry in experiment [19], in experiment [3], in experiment [4], in [5], in experiment [7] and in experiment [8] was “inactive” each time. For the same molecule, the Potency entry in experiment [9], in experiment [10], in experiment [11], in experiment [13], in experiment [14] and in [20] was “inactive” each time. The Potency result in experiment [15] and in experiment [16] was “inactive” in each case. Also, the max response in experiment [12] is -6.28%; in [17], -1.82% (inactive) and 1.55% (inactive).
Take `O=Nc1ccc(Nc2ccccc2)cc1`: the Potency in [18] is 30.8 µM (active); in experiment [19], 31.6 µM (active); in [2], 2.51 µM (active). Also, the activity change, negative = cytotoxicity in [1] was -115% (active). Further, the Potency result in experiment [14], in experiment [20] and in experiment [15] was “inactive” in each case.
For the molecule `O=C=Nc1ccc(Cl)c(Cl)c1`, the Potency in experiment [18] is 38.9 µM (active); in experiment [1], 31.6 µM (active); in experiment [19] it was 31.6 µM (active); in experiment [20] it was 4.22 µM (active); in experiment [15], 5.96 µM (active). Further, the Potency result in experiment [4], in experiment [5], in experiment [6] and in experiment [16] was “inactive” throughout.
With `CN(C)c1ccc(C(=N)c2ccc(N(C)C)cc2)cc1`, the Potency was 31.6 µM (active) in [1], 12.6 µM (active) in experiment [19], 10 µM (active) in experiment [2] and 15.8 µM (active) in experiment [4]. Besides, the Potency entry in [6] and in experiment [14] was “inactive” throughout.
On to `C=C(C#N)C(=O)OCC`, for which, in experiment [18], the Potency is > 92 µM (inactive). In experiment [1], the activity change, negative = cytotoxicity is -3.66% (inactive). For the same molecule, the Potency result in experiment [19], in [2], in experiment [3], in [4], in experiment [6] and in experiment [7] was “inactive” throughout. The Potency entry in [8], in experiment [9], in experiment [11], in [13], in experiment [14] and in [20] was “inactive” each time. The Potency result in experiment [15] and in experiment [16] was “inactive” throughout. In addition, the results for the max response in experiment [12] and in experiment [17] were 6.28% and -1.42% (inactive), respectively.
Consider `CCc1ccc(C(c2ccc(CC)cc2)C(Cl)Cl)cc1`, for which the Potency in [18] was > 92 µM (inactive). The Potency entry in experiment [19], in experiment [2], in experiment [3], in experiment [4], in experiment [5] and in [6] was “inactive” throughout. Besides, the Potency entry in experiment [7], in experiment [8], in [9], in experiment [10], in experiment [11] and in experiment [14] was “inactive” each time. The Potency entry in experiment [20], in experiment [15] and in experiment [16] was “inactive” in each case. Besides, in [17], the max response is 1.82% (inactive).
Consider `O=[N+]([O-])c1cc(N(CCO)CCO)ccc1NCCO`, for which the Potency entry in [4], in experiment [6], in experiment [7], in [8], in [11] and in experiment [13] was “inactive” throughout. The Potency entry in experiment [14], in experiment [20] and in experiment [16] was “inactive” each time. The max response in [12] was 7.09% and -3.73%; in [17] it was -6.76% (inactive) and -5.03% (inactive).
